Unmarked numbers belong to inactive results. No rule for the calls is given here.
Each molecule was assayed against Pantothenate synthetase (Mycobacterium tuberculosis (strain ATCC 25618 / H37Rv)) (UniProt P9WIL5) (assay: Recombinant Mtb pantothenate synthetase (PanC) inhibitors, coupled enzyme, confirmatory (AID 375;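 also: 0% = full reaction with vehicle and 100% = no enzyme background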)). Conditions: coupled enzyme assay; at 10 µM, hits give high values.
Sequence of Pantothenate synthetase (Mycobacterium tuberculosis (strain ATCC 25618 / H37Rv)) (P9WIL5 whole entry, looked up): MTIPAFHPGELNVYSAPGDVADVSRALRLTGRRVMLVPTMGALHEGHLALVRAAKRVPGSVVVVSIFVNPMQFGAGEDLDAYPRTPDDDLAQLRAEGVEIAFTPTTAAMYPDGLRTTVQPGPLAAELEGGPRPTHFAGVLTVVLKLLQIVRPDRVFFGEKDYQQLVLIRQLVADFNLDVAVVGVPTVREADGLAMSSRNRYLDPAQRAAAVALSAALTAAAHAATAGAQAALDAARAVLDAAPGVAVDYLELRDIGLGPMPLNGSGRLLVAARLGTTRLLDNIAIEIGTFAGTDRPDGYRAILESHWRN

Row | Structure (SMILES) | inhibition
1 | CCC(C)(C(=O)NC1CCCC1)N(Cc1cccs1)C(=O)Cc1cccs1 (stereo not given) | 0%
2 | CCCC1(C(=O)OCC)NC(c2ccc(N(C)C)cc2)C2C(=O)N(c3ccc(F)cc3)C(=O)C21 (stereo not given) | 3%
3 | Nc1nnc(-c2cc3ccccc3oc2=O)s1 | 8%
4 | Cc1cc(C(=O)NCc2cccnc2)no1 | 0%
5 | CCOC(=O)c1ccc(N2C(=O)CC(NC3CCN(C(=O)c4ccc(F)cc4)CC3)C2=O)cc1 (stereo not given) | 1%
6 | COC(=O)c1ccccc1NC(=O)COc1ccc(S(=O)(=O)N2CCCC2)cc1C | 0%
7 | Cc1ccc(S(=O)(=O)N(CC(=O)N2CCC(C(N)=O)CC2)Cc2ccc(F)cc2)cc1 | 0%
8 | O=C(CCCCCn1c(SCc2ccncc2)nc2ccccc2c1=O)NCc1ccco1 | 0%
9 | Cc1cc(C(=O)Cn2cncn2)c(C)n1CCc1ccc(F)cc1 | 1%
10 | O=C(Nc1ccc(Cl)cc1)N1CCSCC1 | 1%
11 | O=C(NCc1ccco1)c1cccn2c(=O)c3sccc3nc12 | 4%
12 | COCCNC(=S)c1ccc(OC)cc1 | 5%
13 | CCC(C)NC(=O)c1ccccc1NC(=O)C(C)N(c1ccccc1)S(C)(=O)=O (stereo not given) | 0%
14 | Cc1cc(NC(=O)CCCC(=O)Nc2ccc(F)cc2)no1 | 4%
15 | COc1ccc(-n2ncc3c(=O)n(CC(=O)OCc4ccccc4)cnc32)cc1 | 0%
16 | COc1cccc(NC(=O)N(Cc2ccco2)C(C)c2cccs2)c1 (stereo not given) | 2%
17 | O=C(Nc1cccc(C(=O)N2CCOCC2)c1)c1cccnc1 | 0%
18 | CC1(C)O[C@@H]2C[C@H]3[C@@H]4C[C@H](F)C5=CC(=O)CC[C@]5(C)[C@H]4[C@@H](O)C[C@]3(C)[C@]2(C(=O)CO)O1 | 7%
19 | O=C(Cc1cccs1)Nc1nnc(CCc2ccccc2)s1 | 0%
20 | CCCc1cc(C(=O)Nc2ccc(C(C)=O)cc2)no1 | 0%

Row | Structure (SMILES) | inhibition
21 | COc1ccc(OC)c(CNC(=O)COc2cc(=O)n(C)c3ccccc23)c1 | 0%
22 | CC1(C)OC(=O)N(c2cccnc2)C1(C)O (stereo not given) | 3%
23 | O=c1oc2ccccc2c(O)c1C=NCc1ccccn1 | 0%
24 | O=C(Nc1cccnc1)c1ccc2c(c1)C(=O)N(Cc1cccnc1)C2=O | 0%
25 | O=C(C1CCC(CNc2c(N3CCCCC3)c(=O)c2=O)CC1)N1CCc2ccccc2C1 (stereo not given) | 0%
26 | Cc1ccc2nc(NCCCN3CCOCC3)c(C=NCCCN3CCOCC3)c(=O)n2c1 | 0%
27 | CCOC(=O)N1CCC(N(CCCOC)C(=O)Nc2ccc(CC)cc2)CC1 | 0%
28 | O=C1c2oc3ccccc3c(=O)c2C(c2ccccn2)N1Cc1ccccc1 (stereo not given) | 13%
29 | CCOC(=O)c1[nH]c2ccc(Br)cc2c1NC(=O)CCN1CCC(C(=O)OCC)CC1 | 0%
30 | CCC(=O)NC1(C(F)(F)F)C(=O)NC(C)=C1C#N (stereo not given) | 6%
31 | CCOc1cccc(C(=O)N(Cc2ccc(F)cc2)C2CCS(=O)(=O)C2)c1 (stereo not given) | 3%
32 | O=C(NCc1ccccn1)c1cccs1 | 0%
33 | CC(=O)N1CCC2(CC1)CC(=O)c1cc(OCC(=O)NCc3ccco3)ccc1O2 | 3%
34 | Cc1sc2nc(SCC(=O)Nc3c(C)n(C)n(-c4ccccc4)c3=O)n(C)c(=O)c2c1C | 0%
35 | Nc1c(C2=NCCO2)nnn1Cc1ccccc1 | 0%
36 | COc1cc([C@@H]2c3cc4c(cc3[C@H](O)[C@H]3COC(=O)[C@H]23)OCO4)cc(OC)c1OC | 0%
37 | O=C(NCC12CC3CC(C1)CC(CNC(=O)N1CCCC1)(C3)C2)N1CCCC1 | 0%
38 | Cc1ccc2[nH]c(=O)c(CN(CCCO)S(=O)(=O)c3c(C)ccc4nsnc34)cc2c1 | 6%
39 | CCCCOc1ccc(C(=O)CCN2CCCCC2)cc1 | 9%
40 | CCOc1ccc(Cn2nnc(C(=O)Nc3ccc(OC)cc3OC)c2N)cc1 | 0%

— PubChem BioAssay
